Laboratory results from PubChem BioAssay (EPA / NIEHS).
Several values for one entry are separate records, joined by “and”; a condition that tells them apart may be missing. Identical values can stand only once. Results filed as inconclusive are left out. Activity calls are given as the source filed them. Rule for the calls, unless noted: active = hit-call score of the fitted dose curve at least 0.9, where 1 is the maximum; inactive = score below 0.9.

What was measured:
[1] = ATG_M_06_TRANS: Attagene TRANS-FACTORIAL HepG2 Assay for M06 Transcription Factor (Internal Marker) (AID 2282983; active = hit-call score of the fitted dose curve at least 0.9, where 1 is the maximum;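 note: reporter transcript level by RT-PCR then capillary electrophoresis fluorescence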); details: HepG2 Attagene TRANS M06 internal marker reporter
Outline: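 Transfect HepG2 with MRTUs → dose compounds 24 h → isolate RNA, oligo(dT) RT → PCR with reporter primers → 6-FAM primer extension → HpaI digest → CE fragment analysis. Positive direction vs DMSO.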

[2] = biological target: Nuclear receptor subfamily 4 group A member 2 (Homo sapiens) (UniProt P43354); experiment: ATG_NURR1_TRANS: Attagene TRANS-FACTORIAL HepG2 Assay for human Nuclear Receptor Related Protein 1 (NURR1) (AID 2282985; active = hit-call score of the fitted dose curve at least 0.9, where 1 is the maximum); details: HepG2 Attagene TRANS reporter, mRNA readout
Outline: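 HepG2 / transient MRTU transfection / 24 h compound exposure / RT-PCR + CE fluorescence of reporter mRNA / gain-of-signal vs DMSO.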

[3] = biological target: Transcriptional activator Myb (Homo sapiens) (UniProt P10242); experiment: ATG_Myb_CIS: Attagene CIS-FACTORIAL HepG2 Assay for human Myeloblastosis (Myb) Proto-Oncogene Transcription Factor (AID 2282986); details: HepG2 Attagene CIS-FACTORIAL Myb reporter transcription; actives raise or lower the signal
Outline: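 HepG2 cells were transiently transfected with cis-regulated multiple reporter transcription units reflecting endogenous Myb activity, then exposed to compound for 24 hours. Reporter mRNA was measured by RT-PCR with capillary electrophoresis; bidirectional fitting versus DMSO baseline.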

[4] = biological target: Nuclear respiratory factor 1 (Homo sapiens) (UniProt Q16656); experiment: ATG_NRF1_CIS: Attagene CIS-FACTORIAL HepG2 Assay for human Nuclear Respiratory Factor 1 (NRF1) Orphan Gene (AID 2282987); details: HepG2 NRF1 cis-element reporter, Attagene multiplex; actives raise or lower the signal
Outline: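 HepG2 cells transiently transfected with multiple reporter transcription units under cis-regulatory promoter control, so endogenous transcription-factor activity is read. After 24 h compound exposure, reporter mRNA quantified by RT-PCR, fluorescent labelling, HpaI digestion and capillary electrophoresis; bidirectional fitting versus DMSO.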

[5] = ATG_NFI_CIS: Attagene CIS-FACTORIAL HepG2 Assay for human Nuclear Factor I (NFI) (AID 2282989); details: HepG2 cis-regulatory reporter, NFI response element transcription; actives raise or lower the signal
Outline: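 After transient transfection of HepG2 with cis-promoter reporter constructs and 24 h dosing, RNA is reverse-transcribed, amplified, 6-FAM end-labelled and HpaI-digested before capillary analysis. Bidirectional curve fitting against DMSO.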

[6] = biological target: Myc proto-oncogene protein (Homo sapiens) (UniProt P01106); experiment: ATG_Myc_CIS: Attagene CIS-FACTORIAL HepG2 Assay for human Myelocytomatosis (Myc) Proto-Oncogene Transcription Factor (AID 2282990); details: HepG2, Attagene cis-reporter transcription factor activity; actives raise or lower the signal
Outline: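 Read-out: fluorescent reporter mRNA fragments resolved by capillary electrophoresis after RT-PCR. Human HepG2 liver cells carried transfected cis-element reporter units and were dosed for 24 h. Gain or loss of signal fitted relative to DMSO baseline.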

[7] = ATG_NRF2_ARE_CIS: Attagene CIS-FACTORIAL HepG2 Assay for human Nuclear Factor Erythroid 2 Related Factor 2 (NFR2) response to Antioxidant Response Elements (ARE) (AID 2282992); details: HepG2 Attagene ARE/NRF2 reporter, transcription factor activity; actives raise or lower the signal
Outline: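 Transient MRTU transfection of HepG2; 24 h compound exposure; TriZol RNA, RT with oligo(dT), PCR, 6-FAM primer extension, HpaI cut, CE. Bidirectional fit vs DMSO.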

[8] = ATG_Oct_MLP_CIS: Attagene CIS-FACTORIAL HepG2 Assay for human Octamer-Binding Transcription Factor (Oct) (AID 2282993); details: HepG2 Attagene cis-factorial Oct reporter, mRNA; actives raise or lower the signal
Outline: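 Cells of the HepG2 line express promoter-controlled reporter sequences whose mRNA levels, after 24 h treatment, are measured by RT-PCR and capillary electrophoresis. Increases and decreases are scored relative to DMSO.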

[9] = biological target: Cellular tumor antigen p53 (Homo sapiens) (UniProt P04637); experiment: ATG_p53_CIS: Attagene CIS-FACTORIAL HepG2 Assay for human p53 Transcription Factor (AID 2282994); details: HepG2 p53 cis-element reporter, Attagene mRNA; actives raise or lower the signal
Outline: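 HepG2, transient MRTU transfection (cis promoter elements, endogenous TFs); 24 h dosing; RNA isolation, RT-PCR, 6-FAM primer extension, HpaI digest, CE fluorescence; bidirectional fit vs DMSO.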

[10] = biological target: Hepatocyte nuclear factor 4-alpha (Homo sapiens) (UniProt P41235); experiment: ATG_HNF4a_TRANS: Attagene TRANS-FACTORIAL HepG2 Assay for human Hepatocyte Nuclear Factor 4 alpha (HNF4a) (AID 2282982; active = hit-call score of the fitted dose curve at least 0.9, where 1 is the maximum); details: HepG2 HNF4a transactivation reporter, mRNA readout
Outline: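 Gain-of-signal mRNA induction, relative to DMSO vehicle, was read after 24 h compound treatment of HepG2 cells bearing transfected GAL4-UAS reporters. Detection used RT-PCR, 6-FAM primer extension and capillary electrophoresis.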

[11] = ATG_M_32_TRANS: Attagene TRANS-FACTORIAL HepG2 Assay for M32 Transcription Factor (Internal Marker) (AID 2282984; active = hit-call score of the fitted dose curve at least 0.9, where 1 is the maximum;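 note: transcript level of a background control reporter unit measured by RT-PCR and capillary electrophoresis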); details: HepG2 Attagene TRANS M32 internal marker reporter
Outline: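 Capillary electrophoresis of 6-FAM-labelled reporter fragments gives the signal; data fitted for gain over DMSO negative control. Source: HepG2 cells bearing transient multiple reporter transcription units, 24 h exposure.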

[12] = ATG_NF_kB_CIS: Attagene CIS-FACTORIAL HepG2 Assay for human Nuclear Factor Kappa B (NF-kB) (AID 2282991); details: HepG2 Attagene cis-factorial NF-kB reporter mRNA; actives raise or lower the signal
Outline: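 HepG2 cells transiently transfected with multiplexed cis-element reporter units measuring endogenous transcription factor activity; reporter mRNA read 24 h after dosing by RT-PCR, fluorescent labelling, HpaI digestion and capillary electrophoresis. Bidirectional fit against DMSO baseline.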

[13] = BSK_3C_TissueFactor: BioMAP Diversity Plus: 3C Assay for Tissue Factor Biomarker Activity (AID 2282997); details: BioMAP 3C HUVEC, tissue factor biomarker readout; actives raise or lower the signal
Outline: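 ELISA read-out of Tissue Factor levels on human umbilical vein endothelium collected 24 h after chemical dosing. Gain or loss of signal was fitted relative to DMSO.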

[14] = BSK_3C_uPAR: BioMAP Diversity Plus: 3C Assay for Urokinase-type plasminogen activator receptor (uPAR) Biomarker Activity (AID 2282998); details: BioMAP 3C HUVEC, uPAR biomarker ELISA; actives raise or lower the signal
Outline: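 Endothelial primary cells of human umbilical vein origin received test chemical; 24 h later uPAR was assayed by ELISA. Fitting was bidirectional, DMSO as negative control.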

[15] = BSK_3C_VCAM1: BioMAP Diversity Plus: 3C Assay for Vascular cell adhesion molecule 1 (VCAM1) Biomarker Activity (AID 2282999); details: BioMAP 3C HUVEC, VCAM1 ELISA, cytokine-stimulated; actives raise or lower the signal
Outline: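 Human umbilical vein endothelial cells (3C system), biomarker read by ELISA 24 h after dosing; bidirectional fit against DMSO baseline. Cytotoxicity tracked by SRB total-protein staining in parallel cultures at biomarker time.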

[16] = BSK_4H_Eotaxin3: BioMAP Diversity Plus: 4H Assay for Eotaxin 3 Biomarker Activity (AID 2283000); details: primary human endothelial cells (HUVEC); actives raise or lower the signal;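 for outcome: CCL26 protein level quantified by ELISA in parallel with SRB cytotoxicity check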
Outline: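 Chemicals were added to human umbilical vein endothelium cultures, and Eotaxin-3 was quantified by ELISA at 24 h. Values were derived by bidirectional fitting with DMSO serving as negative control and activity baseline.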

Sequence of Transcriptional activator Myb (Homo sapiens) (P10242 whole entry, looked up): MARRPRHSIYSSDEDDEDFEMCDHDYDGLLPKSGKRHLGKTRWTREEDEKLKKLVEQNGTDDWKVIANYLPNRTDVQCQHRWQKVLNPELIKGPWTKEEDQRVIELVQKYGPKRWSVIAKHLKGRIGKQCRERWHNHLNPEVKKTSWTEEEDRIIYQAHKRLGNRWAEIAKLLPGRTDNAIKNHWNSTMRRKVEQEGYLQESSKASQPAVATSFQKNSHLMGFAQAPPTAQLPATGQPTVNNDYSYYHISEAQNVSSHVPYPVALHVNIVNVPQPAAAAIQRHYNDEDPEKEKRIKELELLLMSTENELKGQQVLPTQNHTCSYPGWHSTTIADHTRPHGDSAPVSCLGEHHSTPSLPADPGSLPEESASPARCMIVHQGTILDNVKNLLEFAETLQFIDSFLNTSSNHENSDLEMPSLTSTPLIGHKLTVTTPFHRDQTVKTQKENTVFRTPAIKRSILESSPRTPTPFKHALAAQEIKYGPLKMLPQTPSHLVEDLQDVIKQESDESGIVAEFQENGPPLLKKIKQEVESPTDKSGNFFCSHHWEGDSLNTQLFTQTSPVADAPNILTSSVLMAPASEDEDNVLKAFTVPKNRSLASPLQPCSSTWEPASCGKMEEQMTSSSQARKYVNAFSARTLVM
Sequence of Hepatocyte nuclear factor 4-alpha (Homo sapiens) (P41235 whole entry, looked up, the tested form may be a part): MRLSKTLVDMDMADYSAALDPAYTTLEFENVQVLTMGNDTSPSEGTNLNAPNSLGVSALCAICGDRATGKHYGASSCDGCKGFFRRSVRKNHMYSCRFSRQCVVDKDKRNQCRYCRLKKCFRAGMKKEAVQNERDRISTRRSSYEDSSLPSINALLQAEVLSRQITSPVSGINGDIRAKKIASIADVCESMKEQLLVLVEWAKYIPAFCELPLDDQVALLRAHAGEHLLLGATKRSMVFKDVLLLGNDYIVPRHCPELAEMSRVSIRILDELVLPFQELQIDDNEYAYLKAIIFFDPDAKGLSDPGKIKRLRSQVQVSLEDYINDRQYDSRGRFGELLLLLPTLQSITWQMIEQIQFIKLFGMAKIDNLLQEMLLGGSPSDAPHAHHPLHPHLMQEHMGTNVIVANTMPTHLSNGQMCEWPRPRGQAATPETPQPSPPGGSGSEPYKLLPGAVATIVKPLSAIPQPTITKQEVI
Sequence of Cellular tumor antigen p53 (Homo sapiens) (P04637 whole entry, looked up): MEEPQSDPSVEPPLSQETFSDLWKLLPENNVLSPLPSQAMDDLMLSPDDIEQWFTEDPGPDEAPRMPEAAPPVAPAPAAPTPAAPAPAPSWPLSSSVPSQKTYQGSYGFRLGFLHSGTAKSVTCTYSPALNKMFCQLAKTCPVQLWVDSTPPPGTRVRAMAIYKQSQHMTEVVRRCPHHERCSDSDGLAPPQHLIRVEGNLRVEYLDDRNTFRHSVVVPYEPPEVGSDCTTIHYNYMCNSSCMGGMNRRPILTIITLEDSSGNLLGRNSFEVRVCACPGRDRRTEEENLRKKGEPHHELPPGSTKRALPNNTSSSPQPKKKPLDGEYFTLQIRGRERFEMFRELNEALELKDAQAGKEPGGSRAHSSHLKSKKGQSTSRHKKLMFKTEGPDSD
Sequence of Nuclear respiratory factor 1 (Homo sapiens) (Q16656 whole entry, looked up): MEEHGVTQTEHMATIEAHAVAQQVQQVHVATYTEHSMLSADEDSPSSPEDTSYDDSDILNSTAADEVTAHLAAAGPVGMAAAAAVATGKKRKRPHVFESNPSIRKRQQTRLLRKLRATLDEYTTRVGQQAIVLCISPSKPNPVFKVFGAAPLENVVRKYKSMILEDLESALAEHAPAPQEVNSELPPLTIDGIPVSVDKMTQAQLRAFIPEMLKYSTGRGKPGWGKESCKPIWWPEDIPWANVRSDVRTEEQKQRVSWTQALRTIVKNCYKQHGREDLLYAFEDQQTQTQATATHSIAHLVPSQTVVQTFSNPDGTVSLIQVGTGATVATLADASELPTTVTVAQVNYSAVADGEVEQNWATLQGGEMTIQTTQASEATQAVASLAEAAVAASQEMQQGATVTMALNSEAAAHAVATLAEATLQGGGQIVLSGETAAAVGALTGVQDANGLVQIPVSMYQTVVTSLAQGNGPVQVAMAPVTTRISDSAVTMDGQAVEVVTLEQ
Sequence of Myc proto-oncogene protein (Homo sapiens) (P01106 whole entry, looked up, the tested form may be a part): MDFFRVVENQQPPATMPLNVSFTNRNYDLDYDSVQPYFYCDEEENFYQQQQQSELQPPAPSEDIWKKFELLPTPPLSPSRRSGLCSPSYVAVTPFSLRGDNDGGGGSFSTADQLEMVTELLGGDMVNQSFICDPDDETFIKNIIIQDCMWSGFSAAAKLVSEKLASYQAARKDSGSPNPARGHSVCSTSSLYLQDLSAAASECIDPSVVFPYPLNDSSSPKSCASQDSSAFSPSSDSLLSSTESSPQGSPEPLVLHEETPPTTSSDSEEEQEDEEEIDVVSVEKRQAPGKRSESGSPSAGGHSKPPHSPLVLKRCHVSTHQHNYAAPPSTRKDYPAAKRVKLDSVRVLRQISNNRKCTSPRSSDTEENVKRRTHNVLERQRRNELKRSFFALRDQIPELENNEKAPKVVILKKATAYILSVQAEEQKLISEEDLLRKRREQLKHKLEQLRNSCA
Sequence of Nuclear receptor subfamily 4 group A member 2 (Homo sapiens) (P43354 whole entry, looked up): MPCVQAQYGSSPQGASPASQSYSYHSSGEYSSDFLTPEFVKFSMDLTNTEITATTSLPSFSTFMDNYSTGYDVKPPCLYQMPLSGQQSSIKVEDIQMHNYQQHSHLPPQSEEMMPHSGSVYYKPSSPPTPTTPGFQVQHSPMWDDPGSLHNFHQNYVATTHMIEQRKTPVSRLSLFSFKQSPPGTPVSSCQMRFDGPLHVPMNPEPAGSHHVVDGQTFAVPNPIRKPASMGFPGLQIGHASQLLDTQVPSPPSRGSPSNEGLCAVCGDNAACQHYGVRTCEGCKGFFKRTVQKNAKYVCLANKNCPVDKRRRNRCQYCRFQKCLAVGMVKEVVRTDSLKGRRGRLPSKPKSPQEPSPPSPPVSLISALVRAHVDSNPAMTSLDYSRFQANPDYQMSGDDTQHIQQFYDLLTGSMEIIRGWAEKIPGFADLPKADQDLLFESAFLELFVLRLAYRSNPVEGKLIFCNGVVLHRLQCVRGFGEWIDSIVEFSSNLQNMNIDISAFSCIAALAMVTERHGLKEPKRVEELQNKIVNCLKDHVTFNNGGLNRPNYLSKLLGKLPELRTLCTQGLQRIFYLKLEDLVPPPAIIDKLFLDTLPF

Compound: CC(CC=O)c1ccccc1 (centres undefined)
- outcome [1]: inactive
- outcome [2]: inactive
- outcome [3]: inactive
- outcome [4]: inactive
- outcome [5]: inactive
- outcome [6]: inactive
- AC50 [7]: 121 µM (active)
- outcome [8]: inactive
- outcome [9]: inactive

Compound: Clc1nc2ccccc2s1
- outcome [10]: inactive
- outcome [1]: inactive
- outcome [11]: inactive
- outcome [2]: inactive
- outcome [3]: inactive
- outcome [4]: inactive
- outcome [5]: inactive
- outcome [6]: inactive
- outcome [12]: inactive
- outcome [7]: inactive
- outcome [8]: inactive
- outcome [9]: inactive

Compound: CCCCOCCOC(=O)COc1nc(Cl)c(Cl)cc1Cl
- outcome [11]: inactive
- outcome [3]: inactive
- outcome [4]: inactive
- outcome [5]: inactive
- outcome [6]: inactive
- outcome [12]: inactive
- outcome [7]: inactive
- outcome [8]: inactive
- outcome [9]: inactive

Compound: NC(=O)OCC(COC(N)=O)c1ccccc1
- outcome [10]: inactive
- outcome [1]: inactive
- outcome [2]: inactive
- outcome [3]: inactive
- outcome [4]: inactive
- outcome [5]: inactive
- outcome [6]: inactive
- outcome [12]: inactive
- outcome [7]: inactive
- outcome [8]: inactive
- outcome [9]: inactive

Compound: CCOC(=O)[C@H](C)O
- outcome [1]: inactive
- outcome [11]: inactive
- outcome [2]: inactive
- outcome [3]: inactive
- outcome [4]: inactive
- outcome [5]: inactive
- outcome [6]: inactive
- outcome [12]: inactive
- AC50 [7]: 26.7 µM (active)
- outcome [8]: inactive
- outcome [9]: inactive

Compound: CCCC(=O)OCc1ccccc1
- outcome [10]: inactive
- outcome [11]: inactive
- outcome [3]: inactive
- outcome [5]: inactive
- outcome [6]: inactive
- outcome [12]: inactive
- outcome [7]: inactive
- outcome [8]: inactive
- outcome [9]: inactive

Compound: CCCCCc1ccc(Cl)cc1
- outcome [2]: inactive
- outcome [3]: inactive
- outcome [4]: inactive
- outcome [5]: inactive
- outcome [6]: inactive
- AC50 [7]: 120 µM (active)
- outcome [8]: inactive
- outcome [9]: inactive

Compound: O=C(O)c1cc(Cl)cc([N+](=O)[O-])c1Cl
- outcome [10]: inactive
- outcome [1]: inactive
- outcome [11]: inactive
- outcome [3]: inactive
- outcome [4]: inactive
- outcome [5]: inactive
- outcome [6]: inactive
- outcome [12]: inactive
- outcome [7]: inactive
- outcome [8]: inactive

Compound: CCCC(C)CCC(C)=O (centres undefined)
- outcome [10]: inactive
- outcome [1]: inactive
- outcome [2]: inactive
- outcome [3]: inactive
- outcome [4]: inactive
- outcome [5]: inactive
- outcome [6]: inactive
- outcome [12]: inactive
- outcome [7]: inactive
- outcome [8]: inactive
- outcome [9]: inactive

Compound: Cc1cccc(N)n1
- outcome [10]: inactive
- outcome [1]: inactive
- outcome [3]: inactive
- outcome [4]: inactive
- outcome [5]: inactive
- outcome [6]: inactive
- outcome [7]: inactive
- outcome [8]: inactive
- outcome [9]: inactive

Compound: CC(CC=O)CCCC(C)(C)O (centres undefined)
- outcome [10]: inactive
- outcome [1]: inactive
- outcome [11]: inactive
- outcome [2]: inactive
- outcome [3]: inactive
- outcome [4]: inactive
- outcome [5]: inactive
- outcome [6]: inactive
- outcome [12]: inactive
- outcome [7]: inactive
- outcome [8]: inactive

Compound: CCOC(=O)c1ccccc1C(=C1C=C(Br)C(=O)C(Br)=C1)c1cc(Br)c(O)c(Br)c1
- outcome [10]: inactive
- outcome [1]: inactive
- outcome [11]: inactive
- outcome [3]: inactive
- outcome [4]: inactive
- AC50 [5]: 22.4 µM (active)
- outcome [6]: inactive
- AC50 [12]: 43 µM (active)
- outcome [7]: inactive
- AC50 [13]: 18.6 µM (active) and 9.69 µM (active)
- AC50 [14]: 20 µM (active) and 17.9 µM (active)
- AC50 [15]: 22.9 µM (active) and 21.4 µM (active)
- AC50 [16]: 22.7 µM (active) and 23 µM (active)

Compound: OC1OCCOC1O (centres undefined)
- outcome [1]: inactive
- outcome [11]: inactive
- outcome [3]: inactive
- outcome [5]: inactive
- outcome [6]: inactive
- outcome [12]: inactive
- outcome [7]: inactive
- outcome [8]: inactive
- outcome [9]: inactive

Compound: CCO[Si](C)(OCC)OCC
- outcome [1]: inactive
- outcome [3]: inactive
- outcome [4]: inactive
- outcome [5]: inactive
- outcome [6]: inactive
- outcome [12]: inactive
- outcome [8]: inactive
- outcome [9]: inactive
- outcome [13]: inactive
- outcome [14]: inactive
- outcome [15]: inactive
- outcome [16]: inactive

Compound: CCCCCCC1(C)CCC(=O)O1 (centres undefined)
- outcome [1]: inactive
- outcome [11]: inactive
- outcome [3]: inactive
- outcome [4]: inactive
- outcome [5]: inactive
- outcome [6]: inactive
- outcome [12]: inactive
- outcome [7]: inactive
- outcome [8]: inactive
- outcome [9]: inactive
